PubChem BioAssay (Tox21)
“And” between values parts separate entries of the source, which are not always exact repeats. Equal entries are not always repeated. Results filed as inconclusive are left out. A number with no mark means an inactive call. The source made the active and inactive calls. The call rests on the fitted dose curve.

Assay: Nuclear factor erythroid 2-related factor 2/antioxidant responsive element (Nrf2/ARE) small molecule agonists: luciferase reporter gene qHTS assay in human keratinocytes (AID 1919969); further: nearly all actives have a fitted effect of over 35% in size
Details: KeratinoSens HaCaT ARE-luciferase, luminescence, 24 h; series mostly up to 92.4 µM; activity, positive = activation: at the top concentration
Source text: National Center for Advancing Translational Sciences [NCATS]
Division of Preclinical Innovation [DPI]
U.S. Environmental Protection Agency [EPA]
National Institutes of Environmental Health Sciences [NIEHS]
National Toxicology Program [NTP]
U.S. Food and Drug Administration [FDA]
Oxidative stress has been implicated in the pathogenesis of a variety of diseases ranging from cancer to neurodegeneration. The antioxidant response element (ARE) signaling pathway plays an important role in the amelioration of oxidative stress. The KeratinoSens (Givaudan, Switzerland) is an in vitro test method which quantifies luciferase induction as a measure of activation of Keap1-Nrf2-antioxidationt/electrophile response element (ARE) dependant pathway in HaCaT human keratinocytes stably transfected with a selectable plasmid. The KeratinoSens assay is a cell-based assay with a reporter cell line to detect potential skin sensitizers by their ability to induce the Nrf2/ARE-response. The activation of the report gene under culture conditions can be detected by ONE-Glo Luciferase Assay System (Promega, Madison, WI). This cell line has been used to screen the Tox21 10K compound library to identify agonists that induce oxidative stress. The cytotoxicity of the Tox21 compound library against the KS-ARE cell line was tested in parallel by measuring the cell viability using CellTiter- Fluor assay system (Promega, Madison, WI) in the same wells.
HaCaT derived cell line KeratinoSens were dispensed at 1,500 cells/5uL/well in 1536-well white wall/solid bottom plates using a Multidrop Combi (ThermoFisher Scientific, Waltham, MA) dispenser. After the assay plates were incubated at 37 C/5% CO2 for 5 h, 23 nL of compounds dissolved in DMSO, positive controls or DMSO only was transferred to the assay plate by a pintool workstation (Kalypsys, San Diego, CA). The plates were incubated at 37 C/5% CO2 for 23 h, followed by addition of 1uL/well of CellTiter-Fluor reagent into the assay plates using a Flying Reagent Dispenser (Aurora Discovery, San Diego, CA) for cell viability readout that measures cytotoxicity. After 1 h incubation at 37 C/5% CO2 the fluorescence intensity was measured using a ViewLux (PerkinElmer, Shelton, CT) plate reader. Then 4uL/well of One-Glo were added using a Flying Reagent Dispenser. After the plates were incubated at room temperature for 30 min, the luminescence intensity in the assay plates was measured using ViewLux plate reader.
On the % scale 0 is the no-effect control and ±100 the full control effect; potency means the concentration at half of the fitted maximal effect.

| SMILES | activity, positive = activation | Potency |
| --- | --- | --- |
| CCNC(=O)NCc1cccc(Cl)c1 | -7.9% [at 42.5 µM] | – |
| CCCCC(CC)CN1CN(CC(CC)CCCC)CC(C)(N)C1 (stereo not given) | -19.2% [at 42.5 µM] | – |
| CC1(C)O[C@@H]2C[C@H]3[C@@H]4C[C@H](F)C5=CC(=O)C=C[C@]5(C)[C@H]4[C@@H](O)C[C@]3(C)[C@]2(C(=O)CO)O1 | -5.12% [at 42.5 µM] | – |
| OC(C#CCN1CCCC1)(c1ccccc1)c1ccccc1 | -1.43% [at 42.5 µM] | – |
| Oc1ccc(CCNCCCCCCNCCc2ccccc2)cc1O | -16.3% [at 42.5 µM] | – |
| CCOC(=O)NCCOc1ccc(Oc2ccccc2)cc1 | 21.2% | – |
| Brc1cc(Br)c(Oc2cc(Br)c(Br)cc2Br)cc1Br | 26.4% [at 42.5 µM] | – |
| CCCNC(C)C(=O)Nc1c(C)csc1C(=O)OC (stereo not given) | -6.11% [at 42.5 µM] | – |
| NC(N)=N/N=C/c1c(Cl)cccc1Cl | 6.34% [at 42.5 µM] | – |
| CCO[Si](CC(C)C)(OCC)OCC | 3.31% | – |
| COc1cc(S(=O)(=O)Nc2ccccc2)c(OC)cc1N | -11.4% | – |
| O=C(NO)C1(NS(=O)(=O)c2ccc(Oc3ccc(F)cc3)cc2)CCOCC1 | -17.7% | – |
| O=C(/C=C/c1ccc(O)c(O)c1)O[C@@H](C(=O)O)[C@@H](OC(=O)/C=C/c1ccc(O)c(O)c1)C(=O)O | -11.5% | – |
| CN1CCCC(CC2c3ccccc3Sc3ccccc32)C1 (stereo not given) | -8.07% [at 42.5 µM] | – |
| CCC(Cl)C(Cl)C(Cl)CC(Cl)C(Cl)C(C)Cl (stereo not given) | – | 48.6 µM (active) |
| CN(C)C(C)(C)CO | -8.4% | – |
| O=C(Oc1ccccc1)c1cccc(C(=O)Oc2ccccc2)c1 | – | 1.15 µM (active) |
| C[C@@H](O)C(=O)O | 0.685% | – |
| CNS(=O)(=O)c1cc(C(=O)N2CCC(CCN3C4CCC3CC(n3c(C)nc5ccccc53)C4)(c3cccc(F)c3)CC2)c(Cl)cc1F (stereo not given) | -4.55% | – |
| OCCN1CCN(CCCN2c3ccccc3Sc3ccc(C(F)(F)F)cc32)CC1 | -25.7% [at 42.5 µM] | – |

| SMILES | activity, positive = activation | Potency |
| --- | --- | --- |
| O=C(Cl)c1ccc([N+](=O)[O-])cc1 | -6.98% | – |
| O=Cc1ccccc1S(=O)(=O)O | -6.4% | – |
| O=[N+]([O-])c1ccc(NCCO)c(OCCO)c1 | -21.9% | – |
| O=[N+]([O-])c1ccc(O)cc1 | – | inactive |
| CC(=O)Nc1ccc(S(=O)(=O)Cl)cc1 | -6.82% | – |
| Cc1nc2c([nH]1)c(=O)n(C)c(=O)n2Cc1ccco1 | -1.59% [at 42.5 µM] | – |
| CCCCC1C(=O)N(c2ccccc2)N(c2ccc(O)cc2)C1=O (stereo not given) | – | 10.6 µM (active) |
| CNCC(O)c1ccc(O)c(O)c1 (stereo not given) | 1.48% [at 42.5 µM] | – |
| CC(C)COC(=O)CCCCC(=O)OCC(C)C | -2.4% | – |
| O=C1[C@@H]2[C@H]3CC[C@H](C3)[C@@H]2C(=O)N1CCCCN1CCN(c2ncccn2)CC1 | -3.94% [at 42.5 µM] | – |
| O=c1cc(-c2ccc(O)cc2)oc2cc(O)cc(O)c12 | – | 8.75 µM (active) and 9.69 µM (active) |
| c1ccc(-c2ccc(-c3ccccc3)cc2)cc1 | 16.6% [at 19 µM] | – |
| CCN(CCCc1ccccc1)CCCc1ccccc1 | 0.105% [at 42.5 µM] | – |
| O=C(O)Cn1cnnn1 | 1.16% [at 42.5 µM] | – |
| CC(O)CN (stereo not given) | 12.8% | – |
| Sc1nc2ccccc2s1 | – | 68.6 µM (active) |
| C#Cc1cccc(Nc2ncnc3cc(OCCOC)c(OCCOC)cc23)c1 | -21.2% [at 42.5 µM] | – |
| CCN(C(=O)N(CC)c1ccccc1)c1ccccc1 | -8.05% | – |
| Cn1cnc2c(=O)[nH]c(N)nc21 | 3.71% | – |
| O=[N+]([O-])c1ccc(O)cc1C(F)(F)F | – | 68.6 µM (active) |
